Laboratory results taken from publication PMC7862700, “An all-to-all approach to the identification of sequence-specific readers for epigenetic DNA modifications on cytosine”.

Assays:
Assay in all cases: DAPPL (digital affinity profiling via proximity ligation, sequencing); 10 mM Tris-HCl pH 7.5, 50 mM NaCl, 1 mM DTT, 4% glycerol, room temperature, 30 min; GST-TFs on glutathione beads, 16-mer random dsDNA library, 0.1% formaldehyde crosslink after washing; high values mean tight binding
Settings in all cases: protein: recombinant; tags: N-terminal GST; dsDNA, one strand shown
[1] = target: T1, FLI1 (Homo sapiens, UniProt Q01543 1-452)
T1 sequence: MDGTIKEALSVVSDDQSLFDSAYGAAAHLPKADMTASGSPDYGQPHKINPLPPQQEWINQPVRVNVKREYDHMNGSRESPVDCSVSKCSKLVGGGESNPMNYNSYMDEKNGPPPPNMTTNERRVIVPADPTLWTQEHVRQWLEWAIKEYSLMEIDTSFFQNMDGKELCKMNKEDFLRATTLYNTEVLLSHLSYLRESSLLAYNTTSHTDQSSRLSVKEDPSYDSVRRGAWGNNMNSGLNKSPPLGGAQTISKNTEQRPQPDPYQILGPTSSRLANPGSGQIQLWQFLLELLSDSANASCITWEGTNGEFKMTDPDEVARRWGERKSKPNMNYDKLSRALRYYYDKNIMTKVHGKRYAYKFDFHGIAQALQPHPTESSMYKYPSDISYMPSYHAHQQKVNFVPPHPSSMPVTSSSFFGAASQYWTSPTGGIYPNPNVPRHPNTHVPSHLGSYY
Method in brief: (§1)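 After expression in yeast as GST fusions, human transcription factors were bound to glutathione beads, DNA-barcoded and mixed with a tag-only sample. The pools were incubated with 200 nmole of a 16-mer random double-stranded DNA library in Tris/NaCl/DTT/glycerol buffer (30 min, room temperature), washed and crosslinked with 0.1% formaldehyde. Proximity ligation with BsaI/T4 ligase ran for 1 h at 37 °C, before PCR amplification and sequencing on an Illumina NextSeq500. Binding signal is a hexamer's read frequency for a factor divided by its frequency for the tag-only sample.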

[2] = target: T2, GABPA (Homo sapiens, UniProt Q06546 1-454)
T2 sequence: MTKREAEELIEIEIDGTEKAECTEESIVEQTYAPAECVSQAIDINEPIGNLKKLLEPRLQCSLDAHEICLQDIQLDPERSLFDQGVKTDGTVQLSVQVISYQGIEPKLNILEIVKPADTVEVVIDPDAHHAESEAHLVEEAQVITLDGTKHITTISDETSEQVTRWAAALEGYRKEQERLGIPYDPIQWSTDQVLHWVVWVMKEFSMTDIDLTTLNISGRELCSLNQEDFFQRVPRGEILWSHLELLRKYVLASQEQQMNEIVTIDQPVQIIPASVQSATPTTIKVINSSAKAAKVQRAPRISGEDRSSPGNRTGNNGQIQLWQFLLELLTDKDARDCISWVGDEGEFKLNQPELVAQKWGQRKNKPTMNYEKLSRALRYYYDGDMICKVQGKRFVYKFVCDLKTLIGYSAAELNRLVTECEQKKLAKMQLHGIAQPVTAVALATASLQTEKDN
Method in brief: as §1

[3] = target: T3, ERG (Homo sapiens, UniProt P11308 1-479)
T3 sequence: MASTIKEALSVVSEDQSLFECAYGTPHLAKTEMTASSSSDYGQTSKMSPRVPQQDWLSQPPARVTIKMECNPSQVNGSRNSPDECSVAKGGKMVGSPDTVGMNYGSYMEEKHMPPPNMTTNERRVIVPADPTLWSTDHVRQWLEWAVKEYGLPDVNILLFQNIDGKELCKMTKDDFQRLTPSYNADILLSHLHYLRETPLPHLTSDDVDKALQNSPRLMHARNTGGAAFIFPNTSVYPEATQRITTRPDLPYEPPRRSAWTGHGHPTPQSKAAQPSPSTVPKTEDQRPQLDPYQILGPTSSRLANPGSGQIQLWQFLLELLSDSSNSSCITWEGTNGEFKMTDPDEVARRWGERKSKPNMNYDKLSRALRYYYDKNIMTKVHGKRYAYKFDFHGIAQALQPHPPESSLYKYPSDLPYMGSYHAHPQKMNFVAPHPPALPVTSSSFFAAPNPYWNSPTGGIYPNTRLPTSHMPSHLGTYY
Method in brief: as §1

[4] = target: ELF1 (Homo sapiens, UniProt P32519 1-619)
Method in brief: as §1

[5] = target: T4, EHF (Homo sapiens, UniProt Q9NZC4 1-300)
T4 sequence: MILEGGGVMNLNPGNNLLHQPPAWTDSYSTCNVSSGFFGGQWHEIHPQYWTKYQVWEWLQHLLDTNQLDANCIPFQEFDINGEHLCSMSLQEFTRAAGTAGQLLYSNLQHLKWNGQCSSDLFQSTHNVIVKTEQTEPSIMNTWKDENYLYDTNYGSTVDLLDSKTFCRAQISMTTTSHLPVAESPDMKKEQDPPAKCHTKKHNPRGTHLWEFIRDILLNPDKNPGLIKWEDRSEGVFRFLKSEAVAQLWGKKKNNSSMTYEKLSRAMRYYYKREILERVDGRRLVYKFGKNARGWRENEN
Method in brief: as §1

[6] = target: SPI1 (Homo sapiens, UniProt P17947 1-270)
Method in brief: as §1

[7] = target: SPIB (Homo sapiens, UniProt Q01892 1-262)
Method in brief: as §1

[8] = target: T5, FEV (Homo sapiens, UniProt Q99581 1-238)
T5 sequence: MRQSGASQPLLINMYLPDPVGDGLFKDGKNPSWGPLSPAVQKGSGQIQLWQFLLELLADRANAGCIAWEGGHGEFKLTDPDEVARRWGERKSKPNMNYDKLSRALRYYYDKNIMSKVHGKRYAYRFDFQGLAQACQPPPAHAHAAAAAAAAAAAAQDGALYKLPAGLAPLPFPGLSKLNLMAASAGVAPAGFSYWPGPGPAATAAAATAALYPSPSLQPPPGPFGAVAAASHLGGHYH
Method in brief: as §1

[9] = target: ETV5 (Homo sapiens, UniProt P41161 1-510)
Method in brief: as §1

[10] = target: T6, SPIC (Homo sapiens, UniProt Q8N5J4 1-248)
T6 sequence: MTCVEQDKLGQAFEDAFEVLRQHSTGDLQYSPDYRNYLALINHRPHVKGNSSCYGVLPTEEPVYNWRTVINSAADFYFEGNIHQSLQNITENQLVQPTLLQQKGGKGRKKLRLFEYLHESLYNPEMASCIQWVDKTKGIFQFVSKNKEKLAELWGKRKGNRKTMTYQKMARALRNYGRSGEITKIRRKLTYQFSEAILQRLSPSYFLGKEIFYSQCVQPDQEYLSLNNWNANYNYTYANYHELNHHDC
Method in brief: as §1

[11] = target: ELF4 (Homo sapiens, UniProt Q99607 1-663)
Method in brief: as §1

[12] = target: ETV1 (Homo sapiens, UniProt P50549 1-477)
Method in brief: as §1

[13] = target: T7, ERF (Homo sapiens, UniProt P50548 1-548)
T7 sequence: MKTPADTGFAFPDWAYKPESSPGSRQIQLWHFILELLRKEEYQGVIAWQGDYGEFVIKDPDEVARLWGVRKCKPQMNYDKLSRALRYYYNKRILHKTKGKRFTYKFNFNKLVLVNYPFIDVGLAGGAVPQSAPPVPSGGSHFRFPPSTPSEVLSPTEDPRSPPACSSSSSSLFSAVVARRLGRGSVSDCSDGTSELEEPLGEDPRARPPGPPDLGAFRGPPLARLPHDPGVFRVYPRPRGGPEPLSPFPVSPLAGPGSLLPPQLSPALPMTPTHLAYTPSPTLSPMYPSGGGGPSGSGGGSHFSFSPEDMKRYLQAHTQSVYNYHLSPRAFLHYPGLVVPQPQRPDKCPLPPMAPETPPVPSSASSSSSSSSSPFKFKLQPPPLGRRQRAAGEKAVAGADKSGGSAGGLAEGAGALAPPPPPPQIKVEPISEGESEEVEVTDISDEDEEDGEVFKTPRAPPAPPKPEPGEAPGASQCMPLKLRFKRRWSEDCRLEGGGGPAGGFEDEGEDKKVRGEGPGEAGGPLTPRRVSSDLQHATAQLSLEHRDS
Method in brief: as §1

[14] = target: T8, ETV3L (Homo sapiens, UniProt Q6ZN32 1-361)
T8 sequence: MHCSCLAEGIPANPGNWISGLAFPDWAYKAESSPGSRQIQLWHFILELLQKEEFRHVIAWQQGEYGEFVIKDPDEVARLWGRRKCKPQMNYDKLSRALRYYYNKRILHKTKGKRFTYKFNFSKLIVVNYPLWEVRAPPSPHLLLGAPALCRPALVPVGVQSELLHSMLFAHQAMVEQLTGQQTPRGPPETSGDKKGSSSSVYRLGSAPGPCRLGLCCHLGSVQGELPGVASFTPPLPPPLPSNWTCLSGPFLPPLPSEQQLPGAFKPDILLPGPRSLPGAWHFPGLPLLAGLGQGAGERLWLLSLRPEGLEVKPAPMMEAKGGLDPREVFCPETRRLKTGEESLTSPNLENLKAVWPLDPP
Method in brief: as §1

[15] = target: T9, ETS2 (Homo sapiens, UniProt P15036 1-469)
T9 sequence: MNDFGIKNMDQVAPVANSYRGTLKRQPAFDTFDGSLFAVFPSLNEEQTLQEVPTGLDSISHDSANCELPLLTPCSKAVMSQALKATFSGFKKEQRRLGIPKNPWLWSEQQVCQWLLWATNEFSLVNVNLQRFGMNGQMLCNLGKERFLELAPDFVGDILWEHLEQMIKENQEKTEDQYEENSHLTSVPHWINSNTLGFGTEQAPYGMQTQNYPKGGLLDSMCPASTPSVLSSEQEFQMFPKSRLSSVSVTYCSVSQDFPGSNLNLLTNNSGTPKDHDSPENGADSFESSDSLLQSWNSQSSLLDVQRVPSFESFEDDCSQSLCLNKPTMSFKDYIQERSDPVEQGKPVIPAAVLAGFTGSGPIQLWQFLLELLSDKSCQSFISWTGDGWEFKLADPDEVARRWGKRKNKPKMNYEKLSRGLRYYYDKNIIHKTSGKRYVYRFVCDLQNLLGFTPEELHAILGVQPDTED
Method in brief: as §1

[16] = target: T10, SPDEF (Homo sapiens, UniProt O95238 1-335)
T10 sequence: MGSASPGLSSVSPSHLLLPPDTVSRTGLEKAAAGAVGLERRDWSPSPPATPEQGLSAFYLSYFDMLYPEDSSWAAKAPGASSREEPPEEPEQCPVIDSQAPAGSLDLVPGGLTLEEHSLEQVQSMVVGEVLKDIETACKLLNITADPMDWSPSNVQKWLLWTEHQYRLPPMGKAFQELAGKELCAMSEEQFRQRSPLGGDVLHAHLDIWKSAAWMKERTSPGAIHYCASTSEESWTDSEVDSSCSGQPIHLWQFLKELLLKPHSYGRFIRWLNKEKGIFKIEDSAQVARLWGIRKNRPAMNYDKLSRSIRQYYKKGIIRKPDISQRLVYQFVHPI
Method in brief: as §1

[17] = target: T11, ETV3 (Homo sapiens, UniProt P41162-2 1-143)
T11 sequence: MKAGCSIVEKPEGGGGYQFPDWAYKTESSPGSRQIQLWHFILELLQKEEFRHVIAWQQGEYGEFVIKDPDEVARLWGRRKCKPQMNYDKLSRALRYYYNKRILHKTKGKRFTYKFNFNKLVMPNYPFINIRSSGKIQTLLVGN
Method in brief: as §1

[18] = target: ETV6 (Homo sapiens, UniProt P41212 1-452)
Method in brief: as §1

Sequence of ETV6 (P41212 whole entry): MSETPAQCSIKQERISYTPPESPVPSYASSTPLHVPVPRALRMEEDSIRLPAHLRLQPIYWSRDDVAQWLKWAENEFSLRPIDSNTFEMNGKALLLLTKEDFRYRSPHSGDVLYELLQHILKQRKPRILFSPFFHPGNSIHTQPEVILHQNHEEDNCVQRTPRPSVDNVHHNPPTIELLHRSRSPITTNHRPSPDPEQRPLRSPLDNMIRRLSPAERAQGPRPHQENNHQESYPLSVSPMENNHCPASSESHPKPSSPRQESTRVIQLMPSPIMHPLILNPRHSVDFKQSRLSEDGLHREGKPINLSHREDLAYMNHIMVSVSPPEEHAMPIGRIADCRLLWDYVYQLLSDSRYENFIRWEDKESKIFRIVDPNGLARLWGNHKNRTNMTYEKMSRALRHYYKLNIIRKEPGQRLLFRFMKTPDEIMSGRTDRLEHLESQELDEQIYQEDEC
Sequence of ELF4 (Q99607 whole entry): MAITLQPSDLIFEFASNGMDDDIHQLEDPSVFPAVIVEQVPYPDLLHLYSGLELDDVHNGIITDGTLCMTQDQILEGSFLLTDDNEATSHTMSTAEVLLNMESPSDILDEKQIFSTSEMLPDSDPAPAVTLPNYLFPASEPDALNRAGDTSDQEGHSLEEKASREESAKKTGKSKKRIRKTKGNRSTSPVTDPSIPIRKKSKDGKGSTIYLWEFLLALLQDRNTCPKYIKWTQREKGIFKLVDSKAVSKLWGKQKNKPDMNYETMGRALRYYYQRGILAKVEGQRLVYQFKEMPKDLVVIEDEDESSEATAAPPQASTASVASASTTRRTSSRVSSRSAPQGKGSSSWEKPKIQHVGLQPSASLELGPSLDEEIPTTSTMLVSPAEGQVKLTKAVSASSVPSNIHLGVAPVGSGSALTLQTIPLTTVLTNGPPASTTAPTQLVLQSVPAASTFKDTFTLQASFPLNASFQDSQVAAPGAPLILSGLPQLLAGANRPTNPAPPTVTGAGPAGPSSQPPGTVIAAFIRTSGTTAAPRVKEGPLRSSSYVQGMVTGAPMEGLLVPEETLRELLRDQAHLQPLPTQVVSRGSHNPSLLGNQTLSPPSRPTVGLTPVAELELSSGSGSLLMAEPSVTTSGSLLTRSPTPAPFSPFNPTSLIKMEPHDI
Sequence of SPIB (Q01892 whole entry): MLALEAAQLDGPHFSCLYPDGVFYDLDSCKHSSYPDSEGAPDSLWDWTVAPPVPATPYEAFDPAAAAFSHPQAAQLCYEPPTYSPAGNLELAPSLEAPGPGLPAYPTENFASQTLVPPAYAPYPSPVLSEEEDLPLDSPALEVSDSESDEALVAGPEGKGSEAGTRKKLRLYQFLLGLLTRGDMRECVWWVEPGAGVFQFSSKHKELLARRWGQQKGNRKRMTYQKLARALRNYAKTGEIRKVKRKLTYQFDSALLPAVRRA
Sequence of ETV1 (P50549 whole entry): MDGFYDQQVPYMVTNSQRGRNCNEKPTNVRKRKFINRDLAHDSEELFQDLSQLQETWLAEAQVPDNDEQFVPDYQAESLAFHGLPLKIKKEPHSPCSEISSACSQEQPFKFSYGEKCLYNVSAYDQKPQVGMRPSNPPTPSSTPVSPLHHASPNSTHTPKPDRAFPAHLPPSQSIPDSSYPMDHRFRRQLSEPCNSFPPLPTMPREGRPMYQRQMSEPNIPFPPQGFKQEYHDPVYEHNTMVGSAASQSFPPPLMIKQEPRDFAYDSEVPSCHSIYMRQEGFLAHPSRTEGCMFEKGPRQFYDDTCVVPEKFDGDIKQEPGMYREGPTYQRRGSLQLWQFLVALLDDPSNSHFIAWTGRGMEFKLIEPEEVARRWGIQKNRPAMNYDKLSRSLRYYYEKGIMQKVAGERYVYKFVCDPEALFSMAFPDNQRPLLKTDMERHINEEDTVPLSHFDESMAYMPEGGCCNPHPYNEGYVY
Sequence of ETV5 (P41161 whole entry): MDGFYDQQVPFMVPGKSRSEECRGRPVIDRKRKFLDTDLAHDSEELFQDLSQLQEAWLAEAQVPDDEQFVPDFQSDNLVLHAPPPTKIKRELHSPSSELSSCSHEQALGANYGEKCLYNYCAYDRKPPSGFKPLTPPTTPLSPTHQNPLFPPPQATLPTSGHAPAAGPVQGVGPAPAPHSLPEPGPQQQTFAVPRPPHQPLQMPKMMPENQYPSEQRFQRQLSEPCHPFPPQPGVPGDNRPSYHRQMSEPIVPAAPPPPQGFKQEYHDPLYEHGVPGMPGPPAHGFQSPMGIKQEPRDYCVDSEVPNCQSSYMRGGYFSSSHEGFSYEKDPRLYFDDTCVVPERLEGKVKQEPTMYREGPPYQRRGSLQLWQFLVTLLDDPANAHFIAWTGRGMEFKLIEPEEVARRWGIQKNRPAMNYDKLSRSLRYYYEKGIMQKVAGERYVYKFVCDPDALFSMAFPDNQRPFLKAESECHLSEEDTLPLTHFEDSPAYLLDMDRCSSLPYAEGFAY
Sequence of ELF1 (P32519 whole entry): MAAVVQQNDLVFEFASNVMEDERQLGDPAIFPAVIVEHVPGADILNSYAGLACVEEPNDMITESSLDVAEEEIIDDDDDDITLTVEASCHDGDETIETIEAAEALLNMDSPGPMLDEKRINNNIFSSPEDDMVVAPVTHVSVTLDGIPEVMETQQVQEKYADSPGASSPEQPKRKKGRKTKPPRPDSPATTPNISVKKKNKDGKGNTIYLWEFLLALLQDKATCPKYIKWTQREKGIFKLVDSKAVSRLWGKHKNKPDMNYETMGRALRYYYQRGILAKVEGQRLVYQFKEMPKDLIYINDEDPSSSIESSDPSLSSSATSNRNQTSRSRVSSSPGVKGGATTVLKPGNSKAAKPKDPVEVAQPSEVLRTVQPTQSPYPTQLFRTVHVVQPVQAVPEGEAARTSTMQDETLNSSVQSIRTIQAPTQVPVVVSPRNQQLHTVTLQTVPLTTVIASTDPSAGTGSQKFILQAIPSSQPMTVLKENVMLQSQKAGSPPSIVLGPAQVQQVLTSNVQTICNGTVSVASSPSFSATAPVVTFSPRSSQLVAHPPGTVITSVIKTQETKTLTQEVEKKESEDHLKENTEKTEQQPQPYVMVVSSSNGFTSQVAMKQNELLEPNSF

Sequence: CGCGAC
- binding signal [1]: 1.08 fold enrichment (6-mer frequency, TF over GST control)
- binding signal [2]: 1.09 fold enrichment (6-mer frequency, TF over GST control)
- binding signal [3]: 1.04 fold enrichment (6-mer frequency, TF over GST control)
- binding signal [4]: 1.12 fold enrichment (6-mer frequency, TF over GST control)
- binding signal [5]: 1.12 fold enrichment (6-mer frequency, TF over GST control)
- binding signal [6]: 1.08 fold enrichment (6-mer frequency, TF over GST control)
- binding signal [7]: 1.11 fold enrichment (6-mer frequency, TF over GST control)
- binding signal [8]: 1.01 fold enrichment (6-mer frequency, TF over GST control)
- binding signal [9]: 1.08 fold enrichment (6-mer frequency, TF over GST control)
- binding signal [10]: 1.31 fold enrichment (6-mer frequency, TF over GST control)
- binding signal [11]: 1.09 fold enrichment (6-mer frequency, TF over GST control)
- binding signal [12]: 1.06 fold enrichment (6-mer frequency, TF over GST control)
- binding signal [13]: 1.16 fold enrichment (6-mer frequency, TF over GST control)
- binding signal [14]: 1.04 fold enrichment (6-mer frequency, TF over GST control)
- binding signal [15]: 1.12 fold enrichment (6-mer frequency, TF over GST control)
- binding signal [16]: 1.08 fold enrichment (6-mer frequency, TF over GST control)
- binding signal [17]: 1.04 fold enrichment (6-mer frequency, TF over GST control)
- binding signal [18]: 1.04 fold enrichment (6-mer frequency, TF over GST control)
